Legend:
[1] = molecular target: T1, Aspartate--tRNA(Asp/Asn) ligase (Mycobacterium tuberculosis (strain ATCC 25618 / H37Rv)) (UniProt P9WFW3); experiment: Assay for Asp RNA synthetase-1 from Mycobacterium tuberculosis; type: functional; set-up: scale not given: direction of the effect not stated beside the values; conditions: 30 µM; further: in the data most compounds retested in dose-response had high values
T1 sequence (whole entry): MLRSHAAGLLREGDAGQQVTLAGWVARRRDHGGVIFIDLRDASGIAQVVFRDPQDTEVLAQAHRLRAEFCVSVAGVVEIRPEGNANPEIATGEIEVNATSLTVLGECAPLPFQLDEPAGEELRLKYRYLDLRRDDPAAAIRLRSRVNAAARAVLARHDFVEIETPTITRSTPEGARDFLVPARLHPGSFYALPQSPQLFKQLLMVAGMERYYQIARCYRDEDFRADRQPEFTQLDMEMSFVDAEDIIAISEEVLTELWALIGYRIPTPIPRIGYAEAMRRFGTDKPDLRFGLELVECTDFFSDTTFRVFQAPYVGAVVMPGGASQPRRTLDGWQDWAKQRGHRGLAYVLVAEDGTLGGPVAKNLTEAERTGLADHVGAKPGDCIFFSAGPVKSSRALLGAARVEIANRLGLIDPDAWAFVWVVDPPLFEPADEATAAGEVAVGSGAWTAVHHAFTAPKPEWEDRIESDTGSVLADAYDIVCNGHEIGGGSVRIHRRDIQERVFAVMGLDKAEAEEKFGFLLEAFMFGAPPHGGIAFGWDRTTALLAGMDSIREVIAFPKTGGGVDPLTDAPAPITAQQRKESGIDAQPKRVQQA

[2] = molecular target: Shiga toxin 2 (Escherichia coli O157:H7) (UniProt P09385+P09386); experiment: E. coli 0.157:H7 Shiga Toxin SOP - stx2 screening assay; type: functional; set-up: scale not given: direction of the effect not stated beside the values; conditions: 30 µM

CNC(=O)[C@@]12CCO[C@@H]1CCN(S(=O)(=O)c1cccc(C)c1)C2
Percent Effect [1]: -4.6% | Percent Effect [2]: 9.63%

CN(C)CC1CSCCCN1C(=O)Nc1ccc(C(C)(C)C)cc1 (stereo not drawn)
Percent Effect [1]: 0.656% | Percent Effect [2]: 11.6%

CCN(CC)C(=O)c1nnc2ccc(N3CCOCC3)cc2n1
Percent Effect [1]: -5.17% | Percent Effect [2]: -18.6%

CNS(=O)(=O)c1ccc(C(=O)N2CCCC2c2cnn(C)c2)o1 (stereo not drawn)
Percent Effect [1]: -2.58% | Percent Effect [2]: -29.3%

Cc1ccsc1CN(Cc1ccccn1)CC(C)C
Percent Effect [1]: -2.01% | Percent Effect [2]: -3.58%

Cc1occc1C(=O)N1CCc2ncnc(-c3cnn(C)c3)c2CC1
Percent Effect [1]: -0.55% | Percent Effect [2]: -3.59%

CCN1CCN(c2ccc(CNC(=O)c3c(C)noc3C)cn2)CC1
Percent Effect [1]: -3.84% | Percent Effect [2]: -40.9%

CC(C)CC1SCC(=O)Nc2c1cnn2-c1ccc(F)cc1 (stereo not drawn)
Percent Effect [1]: -3.46% | Percent Effect [2]: 0.343%

CCc1nc(C2CCCN2C(=O)c2ncoc2CC)no1 (stereo not drawn)
Percent Effect [1]: -3.37% | Percent Effect [2]: 4.73%

COc1ccc(CN2C[C@H]3CC[C@](O)(c4ccc(C)cn4)[C@H]3C2)c(F)c1
Percent Effect [1]: 2.93% | Percent Effect [2]: 14.7%

CC(C)(C)c1nc(CN2CCCC(Cn3cncn3)C2)cs1 (stereo not drawn)
Percent Effect [1]: 4.23% | Percent Effect [2]: 13.2%

COCCO[C@H]1CCN(Cc2cccs2)[C@H]1Cc1cccnc1
Percent Effect [1]: 0.0141% | Percent Effect [2]: 9.31%

Cc1cnn(CC2CCCN2C(=O)c2cc(C)no2)c1 (stereo not drawn)
Percent Effect [1]: -4.16% | Percent Effect [2]: 16.5%

O=C(CC1CCCC1)N1C[C@@H]2CCN(c3cccnc3)C[C@@H]2C1
Percent Effect [1]: 2% | Percent Effect [2]: -5.1%

C=Cc1ccc(C(=O)N2CCCC(Nc3ccc(OC)cc3)C2)cc1 (stereo not drawn)
Percent Effect [1]: 1.04% | Percent Effect [2]: -6.01%

Cc1cc(CN(C)C(=O)c2cccc(N3CCCC3=O)c2)no1
Percent Effect [1]: 4.48% | Percent Effect [2]: -12.4%

CN(CC(=O)N1CCCC1c1cnn(C)c1)c1ccc(Cl)cn1 (stereo not drawn)
Percent Effect [1]: -2.16% | Percent Effect [2]: 29.7%

CCc1nc(CC(=O)N2CCn3c(nnc3C(C)C)C2)cs1
Percent Effect [1]: -0.367% | Percent Effect [2]: -14.7%

Cc1noc(C)c1CNCC1CCCN1c1cccnn1 (stereo not drawn)
Percent Effect [1]: 1.53% | Percent Effect [2]: 5.13%

Cc1cnc2n(c1=O)CC(C(=O)NC1CC1)CS2 (stereo not drawn)
Percent Effect [1]: -3.65% | Percent Effect [2]: 0.421%

O=C(c1cnco1)N1CCCC(Cc2nccs2)C1 (stereo not drawn)
Percent Effect [1]: 1.57% | Percent Effect [2]: -2.47%

CC(=O)N1CCCC1c1nnc2n1CCCCC2 (stereo not drawn)
Percent Effect [1]: -0.915% | Percent Effect [2]: 0.261%

CC(=O)NC1CCCN(C(=O)NCc2cccnc2N(C)C)C1 (stereo not drawn)
Percent Effect [1]: -7.86% | Percent Effect [2]: -12.4%

O=C(c1ccsc1)N1CCCC(c2cc(C(F)(F)F)[nH]n2)C1 (stereo not drawn)
Percent Effect [1]: 7.19% | Percent Effect [2]: 28%

Cc1cnc2c(S(=O)(=O)NCC3CCN(C4CC4)C3)cccc2c1 (stereo not drawn)
Percent Effect [1]: 3.65% | Percent Effect [2]: 25.5%

CCN1CC(C(=O)NCc2ccnc(-n3ccnc3C)c2)CC1=O (stereo not drawn)
Percent Effect [1]: -3.16% | Percent Effect [2]: -11.9%

Cn1nc(CNC(=O)c2ccc(Cl)cc2)c2c1CCOC2
Percent Effect [1]: 2.4% | Percent Effect [2]: -5.64%

CCN(Cc1ccco1)C(=O)NCc1nnc2n1CCC2
Percent Effect [1]: 0.859% | Percent Effect [2]: -4.02%

CC(C)(CNC(=O)CCOc1cccc(F)c1)C(N)=O
Percent Effect [1]: -0.256% | Percent Effect [2]: 29.6%

CC(C)N1CCCC2(CCN(C(=O)CCCn3cncn3)C2)C1=O (stereo not drawn)
Percent Effect [1]: -0.717% | Percent Effect [2]: 11.1%

O=C([C@H]1C[C@H]2OCC[C@H]2N(CCc2ccccc2)C1)N1CCCCO1
Percent Effect [1]: 0.871% | Percent Effect [2]: 6.49%

O=C(NCc1cc(O)ncn1)C1COc2ccccc2C1 (stereo not drawn)
Percent Effect [1]: -3.92% | Percent Effect [2]: 12.8%

CCc1ncc(CNC2CC(=O)N(CCc3cccc(Cl)c3)C2)cn1 (stereo not drawn)
Percent Effect [1]: -0.729% | Percent Effect [2]: -24.9%

O=C(Nc1ccccc1)C1CN(CC2CC2)CC12CCOCC2 (stereo not drawn)
Percent Effect [1]: 0.903% | Percent Effect [2]: -13.2%

Cc1noc2ncc(C(=O)N3CCCC3c3cnn(C)c3)cc12 (stereo not drawn)
Percent Effect [1]: 3.4% | Percent Effect [2]: -3.42%

Cn1nc2c(cc1=O)CN(Cc1nnc(-c3ccc(F)cc3)o1)CC2
Percent Effect [1]: 19.5% | Percent Effect [2]: -108%

CN(Cc1ccco1)[C@@H]1CN(Cc2ccc(F)cc2)C[C@@H]2CCCO[C@@H]21
Percent Effect [1]: 6.12% | Percent Effect [2]: 7.23%

CC(c1nc(C2CC2)no1)N1CCN(Cc2cccc(C#N)c2)CC1 (stereo not drawn)
Percent Effect [1]: -3.08% | Percent Effect [2]: 9.24%

CC(C)c1ncc2c(n1)CN(Cc1ccc(C(N)=O)cc1)CC2
Percent Effect [1]: -0.3% | Percent Effect [2]: -42.6%

Source: ChEMBL document CHEMBL3988442, “University of Dundee, Small-Polar-MMV Screening Library” (2021)
